Structures are written as SMILES. Where “and” joins values, the source holds several entries; their conditions need not be identical. Identical values can stand only once. Inconclusive results are not listed. More than one record can exist for a structure, and the calls need not agree. Calls of active or inactive are those of the source. Unless noted, calls follow the shape of the full dose curve.

A short description of test [1]: Nuclear factor erythroid 2-related factor 2/antioxidant responsive element (Nrf2/ARE) small molecule agonists: luciferase reporter gene qHTS assay in human keratinocytes (AID 1919969). Also: nearly all actives have a fitted effect of over 35% in size. Also: potency is read from the fitted curve at half-maximal effect.
For test [2], the target named is Gonadotropin-releasing hormone receptor (Homo sapiens) (UniProt P30968). The experiment in a line: Human gonadotropin-releasing hormone receptor (GnRHR) small molecule agonists, calcium flux assay in GnRHR-HEK293 cells (AID 1920063). Also: nearly all actives have a fitted effect of over 35% in size. The gist of the method:
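Fluorescence kinetics (480 nm excitation, 540 nm emission; 3 min, 1 s steps) report calcium mobilisation in human GnRHR-HEK293 cells in agonist mode. Dye incubation: 1 h, 37 C.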

For test [3], the target named is KiSS-1 receptor (Homo sapiens) (UniProt Q969F8). The experiment in a line: Human kisspeptin (KISS1R) small molecule agonists, calcium flux assay in KISS1R-HEK293 cells (AID 1920064; active = well fitted activation curve with a large enough effect in the repeat runs). The essentials:
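Measures KISS1R agonism through calcium-sensitive dye fluorescence in stably transfected HEK293 cells, read for 3 min after pin-tool compound delivery; 15-point titrations in triplicate.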
On the technique in general: Calcium assays in cells follow changes in intracellular calcium, usually with a dye or a luminescent sensor.

A short description of test [4]: G protein-coupled receptor (GPCR) small molecule agonists, calcium flux assay: HEK293 wild type cell line counter screen (AID 1920065). The essentials:
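Readout: fluorescence at 480 nm excitation/540 nm emission, sampled at 1 s intervals for 3 min. Cells had been cultured 18 h, then dye-loaded 1 h at 37 C before compound or ATP addition.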

Test [5] is described as follows: p53 small molecule agonists, cell-based qHTS assay with rat liver microsomes (AID 1963578). Also: potency is read from the fitted curve at half-maximal effect. The essentials:
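Each plate received p53RE-bla cells, then compound, then rat liver microsomes and NADPH (both 0.5 mg/mL final). Plates were held 16 h at 37 C, and beta-lactamase activity was detected with LiveBLAzer over 2 h.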
A general note: Quantitative high-throughput screening tests each substance at several concentrations.

A short description of test [6]: p53 small molecule agonists, cell-based qHTS assay with human liver microsomes: qHTS cell viability counter screen (AID 1963579). Also: nearly all actives have a fitted effect of over 45% in size. Also: potency is read from the fitted curve at half-maximal effect. The gist of the method:
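Tox21 library compounds, delivered from DMSO stocks, were tested on p53RE-bla cells together with 0.5 mg/mL human liver microsomes and 0.5 mg/mL NADPH (final) over 16 h at 37 C; CellTiter-Glo luminescence served as the cytotoxicity measure.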

Test [7] is described as follows: p53 small molecule agonists, cell-based qHTS assay with rat liver microsomes: qHTS cell viability counter screen (AID 1963580). Also: nearly all actives have a fitted effect of over 45% in size. The gist of the method: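 Viability is assessed in parallel with the p53 reporter read: HCT-116 p53RE-bla cells receive compounds plus rat microsomes and NADPH (0.5 mg/mL final apiece), incubate 16 h at 37 C, and then CellTiter-Glo luminescence is recorded.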

The nature of test [8]: p53 small molecule agonists, cell-based qHTS assay: qHTS cell viability counter screen (AID 1963581). Also: nearly all actives have a fitted effect of over 45% in size. Also: potency is read from the fitted curve at half-maximal effect. The essentials: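 In the same plates used for the p53 bla reporter, HCT-116 cells given compounds for 16 h at 37 C received CellTiter-Glo; luminescence was recorded 30 min later at room temperature.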
Test [9] addresses 5-hydroxytryptamine receptor 2A (Homo sapiens) (UniProt P28223). Nature of the test: 5-hydroxytryptamine receptor 2A (HTR2A) small molecule antagonists, cell-based qHTS assay (AID 1963586). Also: nearly all actives have a fitted effect of over 45% in size. The gist of the method:
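Antagonist-mode intracellular calcium assay: DOI (4 nM) added after 5 min compound pre-incubation at room temperature to dye-loaded HTR2A-CHO cells. Fluorescence followed for 3 min, sampled every second.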

Test [10] shares this target. The experiment in a line: 5-hydroxytryptamine receptor 2A (HTR2A) small molecule agonists, cell-based qHTS assay (AID 1963587). Also: nearly all actives have a fitted effect of over 30% in size. Also: potency is read from the fitted curve at half-maximal effect. The essentials: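 CHO cells stably expressing human HTR2A, plated 18 h, loaded with calcium dye 1 h at 37 C. Agonist mode: compounds added and intracellular calcium fluorescence recorded kinetically for 2 min at 1 sec intervals.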
Test [11] addresses Muscarinic acetylcholine receptor M1 (Homo sapiens) (UniProt P11229). The experiment in a line: Cholinergic receptor muscarinic 1 (CHRM1) small molecule antagonists, cell-based qHTS assay (AID 1963588). Also: nearly all actives have a fitted effect of over 40% in size. The gist of the method: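 CHRM1-CHO calcium-flux assay, antagonist mode. Cells were seeded 18 h, dye-loaded 1 h at 37 C and given compound for 5 min at RT, then acetylcholine was added at 50nM. FDSS fluorescence was read 3 min; 15 concentrations, three runs.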

The target is the same in test [12]. Nature of the test: Cholinergic receptor muscarinic 1 (CHRM1) small molecule agonists, cell-based qHTS assay (AID 1963589). Also: nearly all actives have a fitted effect of over 35% in size. The gist of the method: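 Each compound was tested at 15 concentrations across three independent runs on dye-loaded CHO cells stably expressing human CHRM1, reading intracellular calcium fluorescence kinetically at 1 sec intervals.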
Test [13] is described as follows: cAMP Responsive Elements (CRE) small molecule antagonists, cell-based qHTS assay (AID 1963591; active = well fitted inhibition curve with a large enough effect in the signal ratio in the repeat runs, not every such curve was filed as active; the % refers to the signal ratio; also: potency is read from the fitted curve at half-maximal effect). The essentials:
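Inhibition of NKH477-driven (0.25 uM final) CRE-beta-lactamase signal in HEK293T cells, 3 h compound exposure at 37 °C, detected by FRET substrate fluorescence.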

Test [14] concerns the target Beta-2 adrenergic receptor (Homo sapiens) (UniProt P07550). The experiment in a line: Adrenergic beta2 receptor (ADRB2) small molecule antagonists, cell-based qHTS assay (AID 1963592). Also: nearly all actives have a fitted effect of over 50% in size. Also: potency is read from the fitted curve at half-maximal effect. The gist of the method: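 Cells (CHO, stable ADRB2 overexpression) incubated 18-20hr at 37C; compounds added from DMSO; agonist mix (1nM isoproterenol, 100uM IBMX, 25uM Ro-20-1724) added; 0.5hr RT; d2-cAMP and anti-cAMP-cryptate added; 1hr RT; 665/615 nm read.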

In test [15] the target is D(2) dopamine receptor (Homo sapiens) (UniProt P14416). The experiment in a line: Dopamine D2 receptor (DRD2) small molecule agonists, cell-based qHTS assay (AID 1963594). Also: nearly all actives have a fitted effect of over 35% in size. The essentials:
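HEK293 cells stably expressing human DRD2, pre-treated with PDE inhibitor Ro20-1724 (0.1 mM final) and compound 10 min at room temperature, then stimulated with NKH477 (200nM […]) for 30 min. cAMP read by HTRF (665/620 nm).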

For test [16] the target is unchanged. The experiment in a line: Dopamine D2 receptor (DRD2) small molecule antagonists, cell-based qHTS assay (AID 1963595; active = well fitted inhibition curve with a large enough effect in the signal ratio in the repeat runs, with a control signal flat; the % refers to the signal ratio). The gist of the method:
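DRD2-HEK293; 0.1 mM Ro20-1724; cpd 10 min RT; NKH477 200 nM + quinpirole 12 nM, 30 min RT; HTRF cAMP (cAMP-d2/anti-cAMP cryptate), 665/620 nm ratio after 1 h.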

Test [17] deals with Beta-2 adrenergic receptor (Homo sapiens) (UniProt P07550). Nature of the test: Adrenergic beta2 receptor (ADRB2) small molecule agonists, cell-based qHTS assay (AID 1963593).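 Also: CHO cells stably overexpressing human ADRB2.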 The essentials:
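CHO cells stably over-expressing ADRB2 were plated overnight at 37C, then dosed with compounds plus a stimulation mix containing 100uM IBMX and 25uM Ro-20-1724 for 0.5hr at room temperature. cAMP was measured by HTRF competition, 1hr.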

The nature of test [18]: p53 small molecule agonists, cell-based qHTS assay with human liver microsomes (AID 1963577).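 Also: p53 response element beta-lactamase reporter cells with liver microsomes plus NADPH.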 The essentials:
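Metabolically competent format: test substances, human liver microsomes and NADPH (both 0.5 mg/mL final) incubated with p53RE-bla cells 16 h at 37 C. Beta-lactamase reporter signal then quantified by fluorescence.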

Test [19] in a line: cAMP Responsive Elements (CRE) small molecule agonists, cell-based qHTS assay (AID 1963590). The essentials: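 Cell line: CRE-bla HEK 293T; medium DMEM/10% dialyzed FBS/0.1 mM NEAA/1 mM pyruvate/25 mM HEPES; 3 h compound exposure; beta-lactamase FRET readout after 2 h substrate loading at RT.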
A short description of test [20]: p53 small molecule agonists, cell-based qHTS assay (AID 1963582; active = well fitted activation curve with a large enough effect in the signal ratio in the repeat runs, not every such curve was filed as active; the % refers to the signal ratio). The gist of the method:
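Compounds are pin-transferred in DMSO onto p53RE-bla cells and incubated 16 h at 37 C. The B/G FRET beta-lactamase substrate is then applied for 2 h at RT and fluorescence recorded.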

Sequence of 5-hydroxytryptamine receptor 2A (Homo sapiens) (P28223 whole entry, looked up): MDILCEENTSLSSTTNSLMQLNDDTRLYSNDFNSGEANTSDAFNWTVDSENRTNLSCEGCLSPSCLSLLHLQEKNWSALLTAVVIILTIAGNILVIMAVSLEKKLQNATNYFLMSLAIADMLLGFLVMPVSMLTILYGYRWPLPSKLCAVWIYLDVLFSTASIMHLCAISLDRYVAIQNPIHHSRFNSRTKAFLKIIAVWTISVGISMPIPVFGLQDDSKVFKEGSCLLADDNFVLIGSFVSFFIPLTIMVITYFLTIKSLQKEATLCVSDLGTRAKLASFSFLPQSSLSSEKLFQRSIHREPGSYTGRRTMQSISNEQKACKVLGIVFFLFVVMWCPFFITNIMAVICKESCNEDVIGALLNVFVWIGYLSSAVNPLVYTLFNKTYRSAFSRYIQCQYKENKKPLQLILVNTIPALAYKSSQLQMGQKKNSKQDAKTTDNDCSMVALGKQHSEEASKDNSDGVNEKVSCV
Sequence of Gonadotropin-releasing hormone receptor (Homo sapiens) (P30968 whole entry, looked up): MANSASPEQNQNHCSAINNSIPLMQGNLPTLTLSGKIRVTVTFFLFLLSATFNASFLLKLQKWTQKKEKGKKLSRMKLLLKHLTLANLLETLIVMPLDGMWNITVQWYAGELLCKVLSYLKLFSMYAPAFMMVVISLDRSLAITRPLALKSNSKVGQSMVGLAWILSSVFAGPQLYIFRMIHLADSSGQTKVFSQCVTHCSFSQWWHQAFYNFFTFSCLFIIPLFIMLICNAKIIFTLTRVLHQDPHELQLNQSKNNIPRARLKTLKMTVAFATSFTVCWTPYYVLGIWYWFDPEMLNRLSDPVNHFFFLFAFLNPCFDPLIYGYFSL
Sequence of Beta-2 adrenergic receptor (Homo sapiens) (P07550 whole entry, looked up): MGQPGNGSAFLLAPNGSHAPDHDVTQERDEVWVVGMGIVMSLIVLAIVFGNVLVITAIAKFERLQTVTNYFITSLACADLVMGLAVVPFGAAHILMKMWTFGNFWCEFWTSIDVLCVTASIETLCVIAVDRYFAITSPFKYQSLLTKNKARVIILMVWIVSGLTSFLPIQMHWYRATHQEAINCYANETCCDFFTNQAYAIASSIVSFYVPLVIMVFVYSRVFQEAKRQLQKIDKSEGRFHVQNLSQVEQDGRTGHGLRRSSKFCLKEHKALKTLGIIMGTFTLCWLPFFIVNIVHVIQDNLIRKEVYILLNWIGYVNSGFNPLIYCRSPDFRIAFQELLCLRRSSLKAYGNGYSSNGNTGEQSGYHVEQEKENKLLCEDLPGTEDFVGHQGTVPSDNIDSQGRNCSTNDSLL
Sequence of KiSS-1 receptor (Homo sapiens) (Q969F8 whole entry, looked up): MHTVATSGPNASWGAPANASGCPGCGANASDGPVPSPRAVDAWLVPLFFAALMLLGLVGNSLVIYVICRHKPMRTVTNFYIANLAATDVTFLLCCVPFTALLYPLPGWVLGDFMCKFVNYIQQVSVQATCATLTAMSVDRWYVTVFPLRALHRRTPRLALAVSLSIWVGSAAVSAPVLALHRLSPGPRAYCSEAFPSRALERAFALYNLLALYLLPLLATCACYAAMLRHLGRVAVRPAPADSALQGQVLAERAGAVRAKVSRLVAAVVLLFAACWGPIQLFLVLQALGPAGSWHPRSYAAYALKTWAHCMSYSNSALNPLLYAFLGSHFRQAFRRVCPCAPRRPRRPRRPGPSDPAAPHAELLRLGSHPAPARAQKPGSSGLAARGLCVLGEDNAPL
Sequence of Muscarinic acetylcholine receptor M1 (Homo sapiens) (P11229 whole entry, looked up): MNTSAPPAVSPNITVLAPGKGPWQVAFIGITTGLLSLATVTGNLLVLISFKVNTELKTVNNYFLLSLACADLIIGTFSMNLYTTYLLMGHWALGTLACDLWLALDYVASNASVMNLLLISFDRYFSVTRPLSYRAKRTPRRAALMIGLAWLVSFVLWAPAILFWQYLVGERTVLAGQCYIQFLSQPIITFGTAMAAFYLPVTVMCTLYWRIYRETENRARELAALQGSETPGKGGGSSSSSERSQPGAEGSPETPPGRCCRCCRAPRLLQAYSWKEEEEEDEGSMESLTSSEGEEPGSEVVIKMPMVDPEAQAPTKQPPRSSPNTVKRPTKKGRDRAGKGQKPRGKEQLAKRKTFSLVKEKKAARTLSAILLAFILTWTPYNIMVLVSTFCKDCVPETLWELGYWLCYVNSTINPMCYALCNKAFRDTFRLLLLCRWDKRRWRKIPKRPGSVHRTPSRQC
Sequence of D(2) dopamine receptor (Homo sapiens) (P14416 whole entry, looked up): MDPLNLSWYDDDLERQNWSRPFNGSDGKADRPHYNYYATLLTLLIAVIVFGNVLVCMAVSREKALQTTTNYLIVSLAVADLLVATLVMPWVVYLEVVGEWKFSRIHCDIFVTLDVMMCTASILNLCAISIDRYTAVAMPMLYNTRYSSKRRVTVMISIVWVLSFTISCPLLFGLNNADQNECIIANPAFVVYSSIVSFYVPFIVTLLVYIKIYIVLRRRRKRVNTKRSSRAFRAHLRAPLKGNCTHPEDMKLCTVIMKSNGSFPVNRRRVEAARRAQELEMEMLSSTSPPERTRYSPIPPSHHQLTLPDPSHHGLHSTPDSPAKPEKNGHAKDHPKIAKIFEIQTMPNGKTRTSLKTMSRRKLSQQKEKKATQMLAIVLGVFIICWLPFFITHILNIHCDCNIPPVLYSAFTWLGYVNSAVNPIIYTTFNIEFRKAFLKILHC

For `COC(=O)C1=C(C)NC(COC(N)=O)=C(C(=O)OC(C)C)C1c1cccc(Cl)c1Cl` (configuration not stated), the Potency result in test [1], in test [2], in test [3], in test [4], in test [6] and in [7] was “inactive” each time. Besides, the Potency result in test [8], in test [9], in test [10], in test [11], in [12] and in test [13] was “inactive” throughout. Moreover, the Potency result in test [14], in test [15] and in [16] was “inactive” throughout. The Potency in [5] is 19.9 µM (active).
Take `C=CC(=O)OCC1CC2CC1C1CCC(COC(=O)C=C)C21` (configuration not stated): the Potency was 24.3 µM (active) in test [1] and 40.8 µM (active) in test [6]. The Potency result in test [2], in [3], in [4], in [5], in test [7] and in [9] was “inactive” each time. In addition, the Potency entry in [10], in test [11], in [14], in [17], in test [15] and in test [16] was “inactive” each time.
Consider `C=C1CC[C@H](O)CC1=C/C=C1\CCC[C@]2(C)[C@@H]([C@H](C)/C=C/[C@H](C)C(C)C)CC[C@@H]12`, for which the Potency in [1] is 21.5 µM (active) and 61.1 µM (active). Further, the Potency result in test [2], in [3], in [4], in test [18], in test [6] and in test [7] was “inactive” throughout. Further, the Potency entry in test [8], in test [14], in test [15] and in [16] was “inactive” throughout.
In the case of `CCN(CC)CCNc1ccc(CO)c2sc3ccccc3c(=O)c12`, the Potency in [1] was 11.9 µM (active); in test [13] it was 26.6 µM (active); in test [14], 16.8 µM (active). Also, the Potency result in test [2], in test [3], in test [4], in test [5], in test [6] and in [7] was “inactive” in each case. Further, the Potency result in test [9], in [12], in test [19] and in test [16] was “inactive” in each case.
`COC(=O)c1nc(Cl)c(Cl)nc1N`: the Potency in test [1] was 5.96 µM (active). Also, the Potency entry in [2], in test [3], in test [4], in [18], in test [9] and in test [10] was “inactive” each time. For the same compound, the Potency entry in test [11], in test [14] and in test [16] was “inactive” in each case.
`O=C1CCCc2c1cc1ccc3cccc4ccc2c1c34`: the Potency in test [1] is 34.8 µM (active). Also, the Potency entry in test [2], in test [3], in test [4], in [5], in [6] and in test [7] was “inactive” in each case. The Potency entry in test [9], in test [10], in test [11], in test [12], in [13] and in [14] was “inactive” throughout. The Potency result in test [15] and in test [16] was “inactive” each time.
`CCOc1ccc(O)cc1`: the Potency result in [1], in test [2], in [3], in test [4], in test [18] and in [6] was “inactive” in each case. The Potency result in test [7], in test [20], in test [9], in [10], in test [11] and in [12] was “inactive” each time. The Potency entry in test [19], in [13], in test [14] and in [15] was “inactive” each time.
Consider `Cc1c2ccccc2c(C)c2c1ccc1ccccc12`, for which the Potency is 13.5 µM (active) and 9.69 µM (active) in test [1]; 10.9 µM (active) and inactive in [10]. Further, the Potency entry in [2], in [3], in test [4], in test [18], in [6] and in test [7] was “inactive” throughout. Further, the Potency entry in test [8], in test [9], in test [11], in test [12], in [15] and in test [16] was “inactive” in each case.
Regarding `C[C@H]1O[C@@H](O[C@H]2CC[C@@]3(C)[C@H](CC[C@@H]4[C@@H]3C[C@@H](O)[C@]3(C)[C@@H](C5=CC(=O)OC5)CC[C@]43O)C2)C[C@H](O)[C@@H]1O[C@H]1C[C@H](O)[C@H](O[C@H]2C[C@H](O)[C@H](O[C@@H]3O[C@H](CO)[C@@H](O)[C@H](O)[C@H]3O)[C@@H](C)O2)[C@@H](C)O1`, the Potency was 0.531 µM (active) in test [1] and 0.251 µM (active) in [8]. Also, the Potency result in test [2], in test [3], in test [4], in test [5], in [6] and in test [10] was “inactive” throughout. Besides, the Potency result in [11], in [12], in test [14], in test [15] and in test [16] was “inactive” throughout.

Values taken from PubChem BioAssay (Tox21).
